{"source": "PubChem BioAssay (NCATS)", "note": "Inconclusive results are not listed. Activity calls are given as the source filed them. Calls come from the whole dose curve; as a rule, active = well fitted inhibition curve with a large enough effect; inconclusive = small, poorly fitted or top-dose-only effect; inactive = flat fitted curve, though single readings scatter. Where a SMILES comes first, the peptide text is derived from it. [ ]: non-standard residue; d: D form. Hyp = O=C(O)[CH]1C[CH](O)CN1; Phe(ol) = N[CH](CO)Cc1ccccc1; Iva = CC[C](C)(N)C(=O)O; Aib = CC(C)(N)C(=O)O", "data": [{"assay": "P-glycoprotein substrates identified in KB-8-5-11 adenocarcinoma cell line, qHTS therapeutic library screen (AID 1346987); note: nearly all actives have a fitted effect of over 65% in size; note: potency is the fitted concentration of half-maximal effect; for activity change, negative = cytotoxicity: % is set by controls: 0 for no effect and ±100 for the full control effect", "conditions": "KB-8-5-11 (P-gp overexpressing) viability, CellTiter-Glo, 72 h; series mostly up to 44.5 µM; activity change, negative = cytotoxicity: at the top concentration", "outline": "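Human cervical adenocarcinoma KB-8-5-11 cells, selected in colchicine to over-express P-gp and assayed without it, were exposed for 72 h to titrated compounds. An ATP-based luminescent viability signal gave AC50.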", "values": [{"smiles": "COc1ccc(NC(=O)C2C[C@H](C)CC[C@H]2C(C)C)cc1", "note": "(some centres undefined)", "activity change, negative = cytotoxicity": "-15.3% (inactive)"}, {"smiles": "COc1ccc(C2Oc3c(OC)cc(CCCO)cc3C2COC2OC(CO)C(O)C(O)C2O)cc1OC", "note": "(centres undefined)", "outcome": "inactive [at 17.3 µM]"}, {"smiles": "C=CS(=O)(=O)NC1CCN(C(=O)CNc2cc(I)c(Cl)cc2OC)CC1", "Potency": "14.6 µM (active)"}, {"smiles": "Cc1cc(F)ccc1-c1nc(NCCN=C(N)NC#N)nc2c1ccc(=O)n2-c1c(F)cccc1F", "activity change, negative = cytotoxicity": "-6.45% (inactive)"}, {"smiles": "Cn1ncnc1[C@@H]1c2n[nH]c(=O)c3cc(F)cc(c23)N[C@H]1c1ccc(F)cc1", "activity change, negative = cytotoxicity": "-2.45% (inactive)"}, {"smiles": "C=C1C(=O)OC2C3=C(C)C(=O)CC3C(C)CC(O)C12", "note": "(centres undefined)", "activity change, negative = cytotoxicity": "-0.957% (inactive)"}, {"smiles": "Cn1cc(-c2ccc(F)c(C(F)(F)F)c2)nc1C1CCN(c2ncnc3[nH]ncc23)CC1", "activity change, negative = cytotoxicity": "4.47% [at 17.3 µM] (inactive)"}, {"smiles": "CC1=CC2/C=C(\\C)CCC(O)C/C=C/C(=O)OC23C(=O)NC(CC(C)C)C3C1C", "note": "(centres undefined)", "activity change, negative = cytotoxicity": "-9.78% [at 17.3 µM] (inactive)"}, {"smiles": "CC1(C)C2CCC(CO[C@@H]3O[C@H](CO[C@@H]4OC[C@](O)(CO)[C@H]4O)[C@@H](O)[C@H](O)[C@H]3O)C1C2", "note": "(some centres undefined)", "outcome": "inactive [at 17.3 µM]"}, {"smiles": "CN1CCC(c2cn(C)c3ccc(OS(=O)(=O)c4c(F)cccc4F)cc23)CC1", "Potency": "18.4 µM (active)"}, {"smiles": "Cc1nc(C(=O)N2CCC[C@H]2Cc2nnc(-c3ccccc3)o2)c(-c2ccccc2F)s1", "activity change, negative = cytotoxicity": "-19.2% (inactive)"}, {"smiles": "Cn1cc(-c2ccc(S(=O)(=O)n3ccc(/C=C/C(=O)Nc4ccccc4N)c3)cc2)cn1", "Potency": "2.59 µM (active)"}, {"smiles": "O=C1c2ccc(Nc3ccc(F)cc3F)cc2CCc2ccc(OCC(O)CO)cc21", "note": "(centres undefined)", "Potency": "14.6 µM (active)"}, {"smiles": "CC(=O)O[C@H]1CC[C@@]2(C)C(=CC[C@H]3[C@@H]4CC[C@H](C(C)=O)[C@@]4(C)CC[C@@H]32)C1", "activity change, negative = cytotoxicity": "9% (inactive)"}, {"smiles": "CC1CCC/C=C/C(=O)c2c(O)cc(O)cc2CC(=O)O1", "note": "(centres undefined)", "Potency": "5.8 µM (active)"}, {"smiles": "C/C=C/C=C/C=C/C(=O)O[C@@H]1C=C2COC(=O)[C@]2(O)[C@@]2(C)CCCC(C)(C)[C@H]12", "activity change, negative = cytotoxicity": "-7.86% [at 17.3 µM] (inactive)"}, {"smiles": "CC(C)S(=O)(=O)Nc1ccc(F)c(C(=O)c2c[nH]c3ncc(-c4cccnc4)cc23)c1F", "activity change, negative = cytotoxicity": "-6.3% (inactive)"}, {"smiles": "O=C(COc1ccc(C(=O)c2ccccc2)cc1)NC1CCN(Cc2ccccc2)CC1", "activity change, negative = cytotoxicity": "-21.6% (inactive)"}, {"smiles": "CCC(=O)O", "activity change, negative = cytotoxicity": "3.95% (inactive)"}, {"smiles": "O=C(C1CCCCC1)N(CCN1CCN(c2ccccc2O)CC1)c1ccccn1", "activity change, negative = cytotoxicity": "-25.9% (inactive)"}, {"smiles": "Cc1cn(CCN2CCN(c3ccccc3-c3cc(C#N)cc(C(=O)NCCCN4CCCC4)c3)CC2)c2ccccc12", "Potency": "18.4 µM (active)"}, {"smiles": "COC1C=C(C)C(O)(CO)C2(C)CCCC(C)(C)C12", "note": "(centres undefined)", "activity change, negative = cytotoxicity": "-18.1% (inactive)"}, {"smiles": "CC(C)CCCCC(=O)N[C@@H](CO)C(=O)N[C@@H](CC(C)C)C(=O)[C@@]1(CO)CO1", "activity change, negative = cytotoxicity": "9.93% (inactive)"}, {"smiles": "COc1cc2ncc(-c3ccccc3)nc2cc1OC", "Potency": "8.2 µM (active)"}, {"smiles": "CCC(C)(NC(=O)C(CCC(N)=O)NC(=O)C1CC(O)CN1C(=O)C(C)(C)NC(=O)C(C)(C)NC(=O)C(CC(C)C)NC(=O)CNC(=O)C(NC(=O)C(C)(C)NC(=O)C(C)(C)NC(=O)C(C)(C)NC(=O)C(Cc1ccccc1)NC(C)=O)C(C)C)C(=O)N1CC(O)CC1C(=O)NC(C)(C)C(=O)NC(CO)Cc1ccccc1", "note": "(centres undefined) (Ac-F[Aib][Aib][Aib]VGL[Aib][Aib][Hyp]Q[Iva][Hyp][Aib][Phe(ol)]; configuration not given here)", "activity change, negative = cytotoxicity": "-10.8% [at 9.29 µM] (inactive)"}, {"smiles": "CCn1c(-c2nonc2N)nc2c(C#CCO)ncc(OCCCN)c21", "outcome": "inactive"}, {"smiles": "Nc1nc2c(s1)CCN(Cc1ccc(Cl)cc1)CC2", "activity change, negative = cytotoxicity": "4.43% (inactive)"}, {"smiles": "Cc1cc2c(c(=O)o1)C=C1CC[C@H]([C@H](C)Cn3cnc(=N)c4[nH]cnc43)C[C@@H]1O2", "activity change, negative = cytotoxicity": "-16.4% (inactive)"}, {"smiles": "CC(O)C(C)n1ncn(-c2ccc(N3CCN(c4ccc(OCC5COC(Cn6cncn6)(c6ccc(Cl)cc6Cl)O5)cc4)CC3)cc2)c1=O", "note": "(centres undefined)", "Potency": "14.6 µM (active)"}, {"smiles": "Cc1ccc(O)cc1Nc1ccnc(Nc2cccc(C(N)=O)c2)n1", "Potency": "23.1 µM (active)"}, {"smiles": "Cc1ccccc1CN1CCn2c1nc1c(c2=O)CN(Cc2ccccc2)CC1", "activity change, negative = cytotoxicity": "-16.3% (inactive)"}, {"smiles": "CC[C@@H]1C[C@]1(NC(=O)[C@@H]1C[C@@H]2CN1C(=O)[C@H](C(C)(C)C)NC(=O)OCC(C)(C)CCCCc1cccc3c1CN(C3)C(=O)O2)C(=O)NS(=O)(=O)C1CC1", "outcome": "inactive"}, {"smiles": "Cc1cc(C(=O)Nc2cc(Oc3ccc4nc(NC(=O)C5CC5)cn4n3)ccc2C)n(C)n1", "Potency": "9.2 µM (active)"}, {"smiles": "O=C(O)c1cccc(/C=C2/C[C@@H]3[C@@H](/C=C/[C@@H](O)C4CCCCC4)[C@H](O)C[C@@H]3O2)c1", "activity change, negative = cytotoxicity": "-6.44% (inactive)"}]}]}
